Key:
[1] = biological target: T1, Muscle, skeletal receptor tyrosine-protein kinase (Homo sapiens) (UniProt O15146); conditions: at 1 µM;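 note: reported value is the mean percent inhibition of MuSK kinase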
T1 sequence (whole entry): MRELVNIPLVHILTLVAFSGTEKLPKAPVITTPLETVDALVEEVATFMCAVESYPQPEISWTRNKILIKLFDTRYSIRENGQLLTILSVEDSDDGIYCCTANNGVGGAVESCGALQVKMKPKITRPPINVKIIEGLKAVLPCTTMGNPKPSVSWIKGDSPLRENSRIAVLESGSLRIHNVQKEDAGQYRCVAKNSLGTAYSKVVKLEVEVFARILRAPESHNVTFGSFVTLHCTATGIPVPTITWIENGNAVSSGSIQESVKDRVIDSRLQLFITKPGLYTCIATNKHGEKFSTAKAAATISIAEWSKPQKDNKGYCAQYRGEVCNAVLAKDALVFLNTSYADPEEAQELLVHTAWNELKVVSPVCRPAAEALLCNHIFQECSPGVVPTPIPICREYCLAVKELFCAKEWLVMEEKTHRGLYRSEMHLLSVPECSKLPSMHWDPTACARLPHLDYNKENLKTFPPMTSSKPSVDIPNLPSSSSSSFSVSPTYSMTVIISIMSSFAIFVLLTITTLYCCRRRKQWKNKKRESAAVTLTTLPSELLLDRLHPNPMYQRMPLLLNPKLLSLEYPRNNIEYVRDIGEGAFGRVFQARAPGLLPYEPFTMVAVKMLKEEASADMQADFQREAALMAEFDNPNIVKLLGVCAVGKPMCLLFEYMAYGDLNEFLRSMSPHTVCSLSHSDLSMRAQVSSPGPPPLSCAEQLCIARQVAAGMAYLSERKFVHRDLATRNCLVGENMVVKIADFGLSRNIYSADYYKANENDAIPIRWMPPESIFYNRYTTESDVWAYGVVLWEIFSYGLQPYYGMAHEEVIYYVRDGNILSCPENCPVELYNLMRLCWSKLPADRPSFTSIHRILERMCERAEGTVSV

[2] = biological target: Platelet-derived growth factor receptor alpha (Homo sapiens) (UniProt P16234); conditions: at 0.1 µM
[3] = biological target: Platelet-derived growth factor receptor alpha (Homo sapiens) (UniProt P16234); conditions: at 1 µM
[4] = system: Platelet-derived growth factor receptor alpha (Homo sapiens), P16234 [D842V]; conditions: at 0.1 µM
[5] = system: Platelet-derived growth factor receptor alpha (Homo sapiens), P16234 [D842V]; conditions: at 1 µM
[6] = system: Platelet-derived growth factor receptor alpha (Homo sapiens), P16234 [T674I]; conditions: at 0.1 µM
[7] = system: Platelet-derived growth factor receptor alpha (Homo sapiens), P16234 [T674I]; conditions: at 1 µM
[8] = system: Platelet-derived growth factor receptor alpha (Homo sapiens), P16234 [V561D]; conditions: at 0.1 µM
[9] = system: Platelet-derived growth factor receptor alpha (Homo sapiens), P16234 [V561D]; conditions: at 1 µM
[10] = biological target: Platelet-derived growth factor receptor beta (Homo sapiens) (UniProt P09619); conditions: at 0.1 µM
[11] = biological target: Platelet-derived growth factor receptor beta (Homo sapiens) (UniProt P09619); conditions: at 1 µM
[12] = biological target: Tyrosine-protein kinase FRK (Homo sapiens) (UniProt P42685); conditions: at 0.1 µM
[13] = biological target: Tyrosine-protein kinase FRK (Homo sapiens) (UniProt P42685); conditions: at 1 µM
[14] = biological target: Protein-tyrosine kinase 2-beta (Homo sapiens) (UniProt Q14289); conditions: at 0.1 µM
[15] = biological target: Protein-tyrosine kinase 2-beta (Homo sapiens) (UniProt Q14289); conditions: at 1 µM
[16] = biological target: Proto-oncogene tyrosine-protein kinase receptor Ret (Homo sapiens) (UniProt P07949); conditions: at 0.1 µM
[17] = biological target: Proto-oncogene tyrosine-protein kinase receptor Ret (Homo sapiens) (UniProt P07949); conditions: at 1 µM
[18] = system: Proto-oncogene tyrosine-protein kinase receptor Ret (Homo sapiens), P07949 [V804L]; conditions: at 0.1 µM
[19] = system: Proto-oncogene tyrosine-protein kinase receptor Ret (Homo sapiens), P07949 [V804L]; conditions: at 1 µM
[20] = system: Proto-oncogene tyrosine-protein kinase receptor Ret (Homo sapiens), P07949 [Y791F]; conditions: at 0.1 µM
Chain of Proto-oncogene tyrosine-protein kinase receptor Ret (Homo sapiens), P07949 [Y791F] (P07949 whole entry Y791F): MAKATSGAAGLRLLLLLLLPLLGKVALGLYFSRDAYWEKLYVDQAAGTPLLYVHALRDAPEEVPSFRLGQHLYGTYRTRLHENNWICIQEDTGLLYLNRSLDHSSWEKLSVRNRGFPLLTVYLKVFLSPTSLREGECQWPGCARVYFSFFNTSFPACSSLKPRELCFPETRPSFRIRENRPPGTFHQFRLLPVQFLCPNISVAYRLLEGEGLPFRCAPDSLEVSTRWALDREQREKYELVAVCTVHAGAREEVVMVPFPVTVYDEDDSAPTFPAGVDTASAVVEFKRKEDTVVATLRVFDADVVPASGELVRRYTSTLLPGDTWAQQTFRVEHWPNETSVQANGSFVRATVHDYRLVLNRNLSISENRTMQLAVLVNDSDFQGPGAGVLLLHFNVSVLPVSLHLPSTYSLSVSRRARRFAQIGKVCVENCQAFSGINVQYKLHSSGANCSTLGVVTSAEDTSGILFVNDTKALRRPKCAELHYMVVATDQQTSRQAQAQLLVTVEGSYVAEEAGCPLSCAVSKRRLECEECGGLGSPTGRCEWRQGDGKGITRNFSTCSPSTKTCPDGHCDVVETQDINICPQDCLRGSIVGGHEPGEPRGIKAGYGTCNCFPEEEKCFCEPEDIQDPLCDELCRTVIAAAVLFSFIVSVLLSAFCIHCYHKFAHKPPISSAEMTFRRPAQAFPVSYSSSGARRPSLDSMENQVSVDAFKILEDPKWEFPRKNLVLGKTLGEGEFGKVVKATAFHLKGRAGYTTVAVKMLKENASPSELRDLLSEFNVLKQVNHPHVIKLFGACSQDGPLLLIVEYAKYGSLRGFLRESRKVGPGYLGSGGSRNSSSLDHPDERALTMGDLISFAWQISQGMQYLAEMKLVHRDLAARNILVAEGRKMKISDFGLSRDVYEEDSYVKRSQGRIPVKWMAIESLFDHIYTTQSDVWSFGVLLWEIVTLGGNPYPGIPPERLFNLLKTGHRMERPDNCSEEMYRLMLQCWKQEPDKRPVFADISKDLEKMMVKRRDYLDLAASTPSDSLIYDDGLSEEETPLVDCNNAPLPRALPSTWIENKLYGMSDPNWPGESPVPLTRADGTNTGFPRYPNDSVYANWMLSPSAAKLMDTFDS

Chain of Platelet-derived growth factor receptor alpha (Homo sapiens) (P16234 whole entry): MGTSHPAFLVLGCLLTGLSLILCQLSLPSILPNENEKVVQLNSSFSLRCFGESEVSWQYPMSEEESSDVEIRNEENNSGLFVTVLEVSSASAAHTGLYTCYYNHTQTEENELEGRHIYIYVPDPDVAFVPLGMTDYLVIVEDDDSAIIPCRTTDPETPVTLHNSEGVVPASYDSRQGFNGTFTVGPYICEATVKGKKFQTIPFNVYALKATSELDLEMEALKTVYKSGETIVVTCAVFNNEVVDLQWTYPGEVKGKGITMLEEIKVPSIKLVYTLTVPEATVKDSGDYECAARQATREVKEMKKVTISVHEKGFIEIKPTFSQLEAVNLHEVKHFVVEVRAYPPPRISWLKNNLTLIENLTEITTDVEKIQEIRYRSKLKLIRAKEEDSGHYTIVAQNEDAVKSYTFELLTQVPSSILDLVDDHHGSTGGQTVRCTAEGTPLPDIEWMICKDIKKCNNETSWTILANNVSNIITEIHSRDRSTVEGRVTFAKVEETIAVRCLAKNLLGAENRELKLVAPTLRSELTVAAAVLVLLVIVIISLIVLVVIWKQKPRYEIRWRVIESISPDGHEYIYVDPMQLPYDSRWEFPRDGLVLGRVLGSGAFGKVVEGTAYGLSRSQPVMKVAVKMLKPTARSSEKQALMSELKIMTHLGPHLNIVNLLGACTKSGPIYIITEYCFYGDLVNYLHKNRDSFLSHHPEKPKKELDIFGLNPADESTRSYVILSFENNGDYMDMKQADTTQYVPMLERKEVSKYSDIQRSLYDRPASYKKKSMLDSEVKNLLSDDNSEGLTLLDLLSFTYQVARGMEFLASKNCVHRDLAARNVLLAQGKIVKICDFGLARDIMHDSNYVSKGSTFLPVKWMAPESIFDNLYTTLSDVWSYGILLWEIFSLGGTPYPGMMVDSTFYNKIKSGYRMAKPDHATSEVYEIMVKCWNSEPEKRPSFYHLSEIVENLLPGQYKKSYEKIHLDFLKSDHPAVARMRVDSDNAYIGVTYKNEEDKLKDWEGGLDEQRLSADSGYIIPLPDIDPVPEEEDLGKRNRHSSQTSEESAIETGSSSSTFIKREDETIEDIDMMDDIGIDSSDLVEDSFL
Chain of Proto-oncogene tyrosine-protein kinase receptor Ret (Homo sapiens) (P07949 whole entry): as the sequence (P07949 whole entry Y791F) above, with F791Y counted along it
Chain of Proto-oncogene tyrosine-protein kinase receptor Ret (Homo sapiens), P07949 [V804L] (P07949 whole entry V804L): as the sequence (P07949 whole entry Y791F) above, with F791Y, V804L counted along it
Chain of Tyrosine-protein kinase FRK (Homo sapiens) (P42685 whole entry): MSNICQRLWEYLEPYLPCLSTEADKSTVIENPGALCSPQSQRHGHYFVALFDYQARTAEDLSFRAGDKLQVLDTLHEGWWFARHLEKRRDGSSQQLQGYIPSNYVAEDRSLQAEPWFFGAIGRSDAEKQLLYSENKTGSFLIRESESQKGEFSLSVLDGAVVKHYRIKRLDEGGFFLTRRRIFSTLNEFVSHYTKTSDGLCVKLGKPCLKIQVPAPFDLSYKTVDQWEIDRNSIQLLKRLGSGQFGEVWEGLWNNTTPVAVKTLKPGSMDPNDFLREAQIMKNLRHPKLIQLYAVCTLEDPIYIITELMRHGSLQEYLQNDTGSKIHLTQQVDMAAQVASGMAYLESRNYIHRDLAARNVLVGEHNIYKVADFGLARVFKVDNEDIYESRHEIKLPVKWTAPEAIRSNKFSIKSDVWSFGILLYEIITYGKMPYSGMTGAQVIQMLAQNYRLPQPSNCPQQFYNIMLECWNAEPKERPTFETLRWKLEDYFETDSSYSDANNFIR

Row | SMILES | inhibition [1] | inhibition [2] | inhibition [3] | inhibition [4] | inhibition [5] | inhibition [6] | inhibition [7] | inhibition [8] | inhibition [9] | inhibition [10] | inhibition [11] | inhibition [12] | inhibition [13] | inhibition [14] | inhibition [15] | inhibition [16] | inhibition [17] | inhibition [18] | inhibition [19] | inhibition [20]
1 | Cc1ccc(O)cc1Nc1ccnc2ccc(S(C)(=O)=O)cc12 | 5.56% | 72.2% | 85% | 88.8% | 97.1% | 7.4% | 14.8% | 84.7% | 95% | 63.8% | 84.2% | 89% | 95.7% | 15.7% | 41.3% | 81.8% | 88.4% | 7.62% | 26.6% | 81.3%
2 | NS(=O)(=O)c1ccc(Nc2cc(-c3cccc(O)c3)n[nH]2)cc1 | 12.9% | 16.7% | 40.4% | 4.21% | 13.8% | 12.8% | 6.05% | 17.7% | 49% | 9.08% | 26.1% | 0.88% | 2.04% | 10.7% | 12.3% | 6.46% | 15.5% | 9.69% | 21.3% | 13.4%
3 | CS(=O)(=O)CCNCc1nc(-c2ccc3ncnc(Nc4ccc(OCc5cccc(C(F)(F)F)c5)cc4)c3c2)cs1 | 5.88% | 5.06% | 13.7% | -0.28% | 1.79% | 5.99% | 15.7% | 4.8% | 20.4% | 6.68% | 10.1% | 1.71% | 0.38% | -1.25% | 2.41% | 5.26% | 4.11% | 2.89% | 5.13% | 7.97%
4 | Cc1nc(-c2ccccc2)n2nc(NCCCN3CCOCC3)ncc12 | 5.56% | 3.35% | 9.81% | 0.64% | 6.14% | 3% | 5.5% | 2.27% | 3.3% | 1.99% | 5.95% | 3.57% | 2.61% | 1.99% | 10.1% | 0.76% | 6.88% | 2.64% | 7.97% | 4.35%
5 | O=C(Nc1ccc(Oc2ccc3[nH]c(NC(=O)c4ccco4)nc3c2)cc1)Nc1cc(C(F)(F)F)ccc1F | 83.5% | 68% | 85% | 4.64% | 31% | 43.8% | 95.8% | 73.2% | 95.4% | 12.1% | 58.3% | 0.19% | 2.9% | 0.95% | 12.9% | 77.7% | 84.2% | 45.6% | 75.7% | 50.9%
6 | NC(=O)c1cccc(Nc2nccc(Nc3cccc(F)c3)n2)c1 | 7.74% | 7.13% | 43.4% | 1.84% | 33.6% | 0.83% | 5.92% | 6.64% | 46% | 11.5% | 54.2% | 1.18% | 11.8% | 1.12% | 25.4% | -0.62% | 26.8% | 1.12% | 13.8% | 3.72%
7 | CN(c1ccc(NC(=O)Nc2ccc(OC(F)(F)F)cc2)cc1)c1ccnc(Nc2cccc(S(N)(=O)=O)c2)n1 | 58.5% | 76.3% | 86.7% | 9.66% | 46.4% | 46.9% | 87.1% | 87.2% | 96.8% | 67.5% | 82.1% | 5.62% | 40.9% | 5.52% | 59% | 79.8% | 72% | 53.8% | 86.4% | 67.4%
8 | Nc1nccc(-c2c(-c3ccc(F)cc3)nn3cc(C(F)(F)F)ccc23)n1 | -0.61% | 5.02% | 5.93% | 0.17% | 0.96% | -0.84% | 1.89% | 1.05% | 1.99% | 0.39% | 2.13% | -1.38% | 1.04% | – | – | 2.76% | -0.03% | 0.95% | 0.97% | -0.45%
9 | COC(=O)c1cncc(/C=C/c2c(C)cc(O)cc2C)c1 | 3.88% | 14.8% | 42.8% | 0.7% | 7.7% | 3.58% | 6.85% | 27% | 54.8% | 9.77% | 36.7% | 2.26% | 6.54% | 9.3% | 10.1% | 2.45% | 5.3% | 2.74% | 7.8% | 0.65%
10 | O=C1Nc2ccccc2/C1=C/Nc1ccc2[nH]c(=O)[nH]c2c1 | 29.5% | 26.1% | 65.3% | 18% | 69.2% | 18.2% | 80.1% | 26.1% | 69.8% | 19.7% | 56.7% | 6.33% | 8.07% | 20.6% | 46.4% | 23.7% | 61.3% | 32.4% | 75.4% | 25.8%
11 | CCS(=O)(=O)c1ccc(OC)c(Nc2nccc(N(C)c3ccc4c(C)n[nH]c4c3)n2)c1 | 1.07% | 22.9% | 67.5% | 21.8% | 74.3% | 5.5% | 12.5% | 20.5% | 69.5% | 20.9% | 70.9% | 20.6% | 70.2% | 4% | 19% | 64.8% | 83.5% | 4.04% | 8.57% | 58.1%
12 | COc1cccc(-n2ncc3c(N/N=C/c4ccc(S(C)(=O)=O)cc4)ncnc32)c1 | 23.3% | 43.7% | 77.8% | 51.8% | 89% | 21% | 80.5% | 44.1% | 86.2% | 52.4% | 78.1% | 0.47% | 3.05% | 3.04% | 5.9% | 11.4% | 30.7% | 4.8% | 8.24% | 14.1%
13 | COc1cc2ncn(-c3cc(OCc4ccccc4S(C)(=O)=O)c(C#N)s3)c2cc1OC | 50.6% | 59.9% | 81.6% | 47.5% | 88% | 7.95% | 36.1% | 47.3% | 87.8% | 45.3% | 78.1% | 3.38% | 4.36% | 12% | 25.6% | 18.2% | 63.7% | 11.3% | 53.6% | 23.2%
